“And” between values parts separate entries of the source, which are not always exact repeats. Identical values can stand only once. Inconclusive results are not listed. The source made the active and inactive calls. Calls follow the shape of the dose curve; as a rule, active = well fitted cell-killing curve with a large enough effect; inconclusive = small, poorly fitted or top-dose-only effect; inactive = flat fitted curve, though single readings scatter.
Experiments:
[1] = Cell Viability - LYMP2-025 (AID 976)
In short: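 Human lymphoblastoid LYMP2-025 cells, 2500/well, exposed 24 h at 37 C in complete medium in 1536-well qHTS. Viability as cellular ATP by CellTiter-Glo luminescence; AC50 from Hill fits of concentration-response data.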

[2] = Cell Viability - LYMP2-002 (AID 977);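 also: compound exposure lasted 24 h at 37 °C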
In short: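 Cytotoxicity is scored as concentration-dependent loss of cellular ATP in a human lymphoblastoid line after 24 hr compound treatment at 37 C. AC50 is obtained by modelling concentration-response data with the Hill equation.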

[3] = Cell Viability - LYMP2-007 (AID 979);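 also: cells exposed to compound for 24 h before reading; nearly all actives have a fitted effect of over 60% in size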
In short: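 Human lymphoblastoid LYMP2-007 cells (2500/well) preincubated 5 h at 37 C, then treated 24 h at 37 C in complete medium. Viability by CellTiter-Glo ATP luminescence after 30 min at room temperature; AC50 from Hill fits.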

[4] = Cell Viability - LYMP2-008 (AID 980); also: nearly all actives have a fitted effect of over 60% in size
In short: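 LYMP2-008 lymphoblastoid cells (2500/well) plated 5 h, then treated 24 h at 37 C in complete medium. Viability read as intracellular ATP by CellTiter-Glo luminescence after 30 min at room temperature; AC50 from Hill fits.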

[5] = Cell Viability - LYMP2-010 (AID 981); also: nearly all actives have a fitted effect of over 55% in size
In short: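 Human lymphoblastoid LYMP2-010 cells (2500/well) treated 24 h at 37 C in complete medium; viability read as intracellular ATP by CellTiter-Glo luminescence. AC50 from Hill fits of concentration-response data; tetraoctylammonium bromide positive control.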

[6] = Cell Viability - LYMP2-012 (AID 982);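 also: cellular ATP by luciferase luminescence where a drop means cytotoxicity; cells exposed to compound for one day before reading; nearly all actives have a fitted effect of over 55% in size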
[7] = Cell Viability - LYMP2-016 (AID 984); also: nearly all actives have a fitted effect of over 55% in size
In short: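 Acute toxicity in a Coriell human lymphoblastoid line is scored as loss of intracellular ATP over 24 h of treatment in complete medium. CellTiter-Glo signal is fitted across concentrations with the Hill equation to give AC50.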

[8] = Cell Viability - LYMP2-020 (AID 986); also: nearly all actives have a fitted effect of over 55% in size
In short: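 Human lymphoblastoid LYMP2-020 cells (2500/well) preincubated 5 h at 37 C, then treated 24 h at 37 C. Viability measured as intracellular ATP by CellTiter-Glo luminescence after 30 min at room temperature; AC50 from Hill fits.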

[9] = Cell Viability - LYMP2-022 (AID 987); also: nearly all actives have a fitted effect of over 55% in size
In short: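 LYMP2-022 lymphoblastoid cells (2500/well, complete medium) were treated with compounds for 24 hours at 37 C; intracellular ATP was then read by CellTiter-Glo luminescence after 30 min at room temperature. AC50 values were derived from Hill-equation fits.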

[10] = Cell Viability - LYMP2-024 (AID 988); also: nearly all actives have a fitted effect of over 60% in size
In short: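 Human lymphoblastoid LYMP2-024 cells (2500/well) rested 5 hr, then treated with compound for 24 hr at 37 C in complete medium. Viability was measured as intracellular ATP by CellTiter-Glo luminescence. AC50 values came from Hill-equation fits.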

Measured: Potency
Potency is read from the fitted curve at half-maximal effect.

Oc1ccc(Cl)cc1Cc1ccccc1
inactive: all assays above

CCCC(C)(COC(N)=O)COC(=O)NC(C)C (stereo not drawn)
inactive: all assays above

CC(COc1ccccc1)N(CCCl)Cc1ccccc1 (stereo not drawn)
active: [2] 50.1 µM | [3] 39.8 µM | [4] 39.8 µM | [8] 50.1 µM

CNCC(O)c1ccc(O)cc1 (stereo not drawn)
inactive: all assays above

c1ccc2c(c1)Nc1ccccc1S2
inactive: all assays above

Clc1ccc(COC(Cn2ccnc2)c2ccc(Cl)cc2Cl)cc1 (stereo not drawn)
active: [3] 50.1 µM | [4] 50.1 µM

Oc1cccc2cccnc12
active: [2] 25.1 µM and 15.8 µM | [3] 15.8 µM | [4] 15.8 µM and 12.6 µM | [5] 12.6 µM and 10 µM | [6] 15.8 µM and 10 µM | [7] 15.8 µM | [8] 12.6 µM and 10 µM | [9] 10 µM and 6.31 µM | [10] 7.94 µM

N[C@@H](Cc1ccc(N(CCCl)CCCl)cc1)C(=O)O
active: [2] 39.8 µM | [3] 25.1 µM | [4] 31.6 µM | [5] 31.6 µM | [6] 31.6 µM | [7] 25.1 µM | [8] 39.8 µM | [9] 15.8 µM | [10] 20 µM

CCOP(=S)(OCC)Oc1cc(C)nc(C(C)C)n1
inactive: all assays above

C[C@]12C/C(=C/O)C(=O)C[C@@H]1CC[C@@H]1[C@@H]2CC[C@@]2(C)[C@H]1CC[C@]2(C)O
inactive: [1]
active: [5] 50.1 µM

NCC(O)c1ccc(O)cc1 (stereo not drawn)
inactive: all assays above

OCCOc1ccccc1
inactive: all assays above

Oc1ccccc1-c1ccccc1
inactive: all assays above

CC(=O)Oc1ccccc1C(=O)Nc1ncc([N+](=O)[O-])s1
active: [1] 31.6 µM | [2] 31.6 µM | [4] 31.6 µM | [5] 39.8 µM | [6] 39.8 µM | [7] 39.8 µM | [10] 39.8 µM
